# Screening data as filed in PubChem BioAssay.
# The list is not random: actives were taken first. Their share in the collection is about 2.8%.
# SNCA expr inhib: reduces expression of the alpha-synuclein gene | HEK-293 SNCA-luciferase knock-in, luminescence, 24 h | Potency, µM (series often up to 57.2 µM), most hits filed as inhibitors | actives 0.17% (n = 140,000) | AID 1671194; also: nearly all actives have a fitted effect of over 45% in size
# IP6K1 inh: inhibitors of human IP6K1 | Q92551 | IP6K1 kinase, ADP-Glo luminescence, 2 h; active compounds read low | activity change, % (series mostly up to about 58 µM) | actives 0.81% (n = 140,000) | AID 1645851; in the data active = activity change below about -25%
# Target sequence (Q92551 whole entry, looked up): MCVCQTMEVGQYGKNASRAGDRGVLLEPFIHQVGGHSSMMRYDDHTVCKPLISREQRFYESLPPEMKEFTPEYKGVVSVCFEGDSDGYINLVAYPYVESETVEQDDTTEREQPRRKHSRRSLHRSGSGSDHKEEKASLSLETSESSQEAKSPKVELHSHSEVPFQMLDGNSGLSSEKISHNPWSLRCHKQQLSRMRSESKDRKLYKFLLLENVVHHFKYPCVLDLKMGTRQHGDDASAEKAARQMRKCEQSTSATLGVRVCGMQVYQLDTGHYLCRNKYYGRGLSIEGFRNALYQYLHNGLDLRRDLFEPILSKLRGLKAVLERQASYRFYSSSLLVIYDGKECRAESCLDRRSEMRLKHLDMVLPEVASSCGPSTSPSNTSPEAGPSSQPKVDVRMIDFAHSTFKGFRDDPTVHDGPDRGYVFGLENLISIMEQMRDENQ
#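 ADP-Glo luminescence measures ADP made by human IP6K1 during a 2 h RT reaction with ATP/IP6 (mix at 1.3 mM/130 uM); top library doses 57.5 and 19.1 uM final.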
# HEK293 viab: reduces viability of HEK-293 SNCA reporter cells; actives 0.12% (n = 150,000); AID 1671193; HEK-293-SNCA-luc viability, GF-AFC fluorescence, 24 h; Potency, µM (doses to about 57.1 µM), usual class: cytotoxic; also: nearly all actives have a fitted effect of over 30% in size
#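 HEK-293-SNCA-luc cells (1500/well) plated 24 h, then exposed 24 h to a dilution series; GF-AFC added 30 min at 37C, fluorescence 405/540 nm; normalised to medium-only and DMSO wells, Hill fit.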
# KDM5B inh: inhibitors of human KDM5B histone demethylase; Q9UGL1; KDM5B demethylase, FDH-coupled NADH fluorescence (FDH is formaldehyde dehydrogenase); Potency, µM (highest dose often 57.7 µM), most hits filed as inhibitors; actives 2.6% (n = 220,000); AID 1347165; also: nearly all actives have a fitted effect of over 70% in size
#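 Here, H3K4me3 peptide (12.5 µM in substrate mix) is demethylated by KDM5BΔAP, 200 nM final, after 10 min compound exposure. Formaldehyde product is coupled through FDH (0.25 U/mL in mix) to NADH fluorescence; 30-min ΔRFU feeds dose-response curves.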
# IP6K1 inh cnf: human IP6K1 inhibition, confirmatory. shares compounds with IP6K1 inh. recombinant IP6K1 kinase, ADP-Glo luminescence, 2 h. Potency, µM (top dose mostly 49 µM), actives largely listed as inhibitors. actives 13% (n = 1,200); also: nearly all actives have a fitted effect of over 65% in size
# Hits are given with their value; 0 = inactive; ? = inconclusive; - = no result given. Unless noted, calls follow the shape of the dose curve; as a rule, active = well fitted curve in the direction sought with a large enough effect; inconclusive = small, poorly fitted or top-dose-only effect, or another doubt; inactive = no such curve, though single readings can be large; an effect the other way counts as inactive or inconclusive.
SMILES,SNCA expr inhib,IP6K1 inh,HEK293 viab,KDM5B inh,IP6K1 inh cnf
COc1ccc(-c2cc(C(=O)Oc3cccc(C)c3)c3cc(C)ccc3n2)cc1,0,-30,0,?,0
COc1ccc(CN2CCNc3cnc(OCc4cccnc4)cc3C2)cc1O,0,-29.0,0,0,0
CNc1ccc(-c2noc([C@@H]3CCCN3Cc3cccc(OC)c3)n2)cn1,0,0,0,?,-
O=C(CSc1oc(-c2ccco2)nc1S(=O)(=O)c1ccc(Cl)cc1)c1ccc(Cl)cc1,?,-27.4,0,?,0
Cc1noc(C)c1CC(=O)N1[C@@H]2CC[C@H]1CC(NC(=O)c1ccc(F)cc1)C2 (stereo partly specified),0,0,0,0,-
Cc1cccc(C)c1NC(=O)CN(C)S(=O)(=O)c1ccc2[nH]c3c(c2c1)CCCC3,0,-26.3,0,?,0
Cc1ccc(Cn2c(-c3ccccc3)nc3ccccc32)cc1,0,-27,0,?,0
CS(=O)(=O)c1ccc(OCC(=O)c2ccc(F)cc2)cc1,-,-,-,0,-
NC1CCCCN(C(=O)CCc2nc3ccccc3[nH]c2=O)C1 (stereo unspecified),0,0,0,?,-
Cc1ccsc1/C=C/C1=NCCCN1C,0,-33,0,-,0
N#Cc1ccc(CN2CCCC3(C2)NC(=O)c2ccccc2O3)cc1 (stereo unspecified),0,0,0,0,-
CN1CCN(C(=O)Nc2cccc(Cl)c2)c2cccnc21,0,-32,0,?,0
COc1ccc(-c2cc(C(=O)NCc3cccnc3)c3c(c2)N(C)CCO3)cn1,0,0,0,?,-
O=C(NC1CCCC1)c1cccc2ncccc12,-,-,-,0,-
O=C(N[C@@H]1C[C@H](Cn2cc(CN3CCS(=O)(=O)CC3)nn2)[C@@H](O)[C@H]1O)C1CCCC1,0,0,0,?,-
O=C1C[C@@H](c2ccc(O)cc2)Oc2cc(O)ccc21,-,-35,0,-,?
Cc1cc(=O)n(CC(=O)NC(C)CCc2ccccc2)c(-c2ccc(F)cc2)n1 (stereo unspecified),-,-,-,0,-
O=C(N[C@@H]1CCOC[C@H]1Oc1cccc(F)c1)c1cnc2ccccn2c1=O,0,-42.4,0,35.5µM,0
O=C(NC(C(=O)O)c1ccccc1)c1ccco1 (stereo unspecified),-,-,-,0,-
Cc1nccc(N2CCC(Oc3cnc4c(ccn4CCN[S+](C)(=O)[O-])c3)CC2)n1,?,0,0,?,-
Cn1ccc(NC(=O)c2ccc3c(c2)NC(C)(CNCc2ccccc2)CO3)n1 (stereo unspecified),?,0,?,?,-
NS(=O)(=O)c1ccc(NC(=O)NC2CCSc3ccc(F)cc32)cc1 (stereo unspecified),-,-,-,0,-
CC(NC(=O)Cc1ccc(Cl)cc1)C12CC3CC(CC(C3)C1)C2 (stereo unspecified),-,-,-,0,-
CN1C(C)(C)CCCC1(C)C,0,-34.8,0,-,0
CC(C)Oc1ccc2c(NC(=O)CN3CCCC3=O)nn(Cc3ccccc3)c2c1,0,-32.5,0,0,0
SMILES,SNCA expr inhib,IP6K1 inh,HEK293 viab,KDM5B inh,IP6K1 inh cnf
Cc1cnc(C(=O)N[C@@H]2CCC[C@@H]2C(=O)N2CCN(Cc3ccccc3)CC2)cn1,0,0,0,0,-
COc1cccc(NC(=O)CC2C(=O)OCCN2Cc2ccccc2)c1 (stereo unspecified),0,-48,0,0,0
CCN(CC)C(=O)c1ccc(Nc2nc(OCC3CCCCC3)c3[nH]cnc3n2)cc1,-,-41,0,-,10µM
Cc1cc(C)c(CNC(=O)c2cc(-c3cccnc3)cc3c2OCCN3C)c(=O)[nH]1,0,-28,0,?,0
CCc1ccc(NC(=O)NCc2nc(-c3ccc(C)cc3)oc2C)cc1,-,-,-,0,-
COc1ccc(-c2ccc(C(=O)NC3CC(c4cc(=O)[nH]c(N)n4)C3)o2)cc1 (stereo unspecified),0,-30,0,0,?
Cc1ccncc1C(=O)N1CCC(C(=O)N2CCCCCCNC(=O)CC2)CC1,0,0,0,0,-
Fc1ccc(Nc2nc(-c3cccc(Cl)c3)c3c(n2)-c2ccccc2OC3)c(F)c1,0,-27,0,?,0
CCCCCCCCCCCCCCCCC(C(=O)O)C(O)(CC(=O)O)C(=O)O (stereo unspecified),0,-78,0,-,23µM
COc1cc(F)ccc1-c1cc(C(=O)NCc2c(C)cc(C)[nH]c2=O)c2c(c1)N(C(C)C)CCO2,0,-27,0,32µM,0
